Results taken from PubChem BioAssay (EPA / NIEHS).
Calls of active or inactive are those of the source. The calls were made as follows: active = hit-call score of the fitted dose curve at least 0.9, where 1 is the maximum; inactive = score below 0.9.

What follows are molecules tested on Interleukin 6 (IL6), IL6 (gene 3569) (assay: LTEA_HepaRG_IL6: Life Technologies and Expression Analysis (LTEA) Assay for Interleukin 6 (IL6) using HepaRG (AID 2283509)). Conditions: mRNA level, 48 h; actives raise or lower the signal.
Experimental: LTEA_HepaRG is a cell based, multiplexed-readout assay that uses HepaRG, a human liver cell line, with measurements taken at 48 hours after chemical dosing on a 96-well plate.LTEA_HepaRG_IL6 is one of 102 assay component(s) measured in the LTEA HepaRG cell culture assay. It is a marker of Inflammation.Data from the assay component LTEA_HepaRG_IL6 was analyzed into 1 endpoint. This assay endpoint, LTEA_HepaRG_IL6, was analyzed with bidirectional fitting relative to DMSO as the negative control and baseline of activity. Using a type of inducible reporter, measures of mRNA induction for gain or loss-of-signal activity can be used to understand regulation of transcription factor activity. To generalize the intended target to other relatable targets, this assay endpoint is annotated to the cytokine intended target family, where the subfamily is interleukins.
A total of 1060 chemcials from the ToxCast library were tested in eight-point concentration-response experiments. Cell culture and cytotoxicity assays were conducted at Thermo Fisher Scientific's Custom Services facility (Madison, WI). A single lot of human HepaRG cells (Thermo Fisher Scientific, Frederick, MD) was used for the cell culture experiments. 96-well format collagen type I coated plates of human HepaRG cells were prepared using established methods. Briefly, cryopreserved HepaRG cells were thawed, plated at a density of approximately 100,000 cells/well in HepaRG Thaw, Plate, and General Purpose media (HPRG770, Thermo Fisher Scientific), and incubated for 48 hours. 0.5% DMSO was selected as vehicle control to balance the requisite need of DMSO in HepaRG cultures to maintain differentiation (for example, baseline metabolism, proportions of hepatocytes vs. cholangiocytes), while enabling further hepatic receptor pathway activation (for example, PXR and CAR) in response to chemical exposure. 48 hours after plating, the culture medium was replaced with HepaRG Serum-Free Incudtion Media. Cells were exposed to each test chemical in duplicate and maintained in CO2 incubators for another 48 hours. Chemical plates were thawed to room temperature and 200x concentrations of treatment groups were prepared. 8-point conentration-reponse curves were made with the highest exposure at 100 uM, followed by half-log dilutions, all in 0.5% DMSO. Each test plate contained variouse controls, induction positive controls (1mM phenobarbital), cytotoxicity positive controls ([…] aflatoxin B1), vehicle controls (0.5% DMSO), and total lysis controls (0.5% DMSO). Cell morphology images were taken using an Essen IncuCyte FLR automated microscope, with six 96-well plates imaged in about 24 minutes. Images were captured and exported and JPEG files. Spent culture media was transfered to black-well plates for the LDH assay, and remaining media was sorted at -80 C for later use. Cells were treated with RLT buffer and frozen until shipped for gene expression analysis. Total RNA was isolated from the cell suspension in 75 uL of Buffer RLT (Qiagen, Germantown, MD 20874) by Quintiles/Expression Analysis (Durham, NC) using a custom isolation procedure. Total RNA from each plate well was transferred to a preamplification plate. Fluidigm's 96.96 Dynamic ArrayTM (Fluidigm, Amsterdam, the Netherlands) technology was used for gene expression analyses by quantitative reverse transcription polymerase chain reaction (qRT-PCR, performed by Quintiles/Expression Analysis, Durham, NC)89. Standard TaqManTM Assays (Applied Biosystems/ThermoFisher Scientific, Foster City, CA) were used to assess the expression of 93 genes selected based on their selectivity and sensitivity to important hepatic receptors known to be modulated by environmental chemicals; importance in human hepatocyte functionality; and hepatotoxicity. […]

**Q.** For `CCOP(=S)(OCC)Oc1nc(Cl)n(C(C)C)n1`, which outcome is on record?
**A.** Its outcome is “inactive”.

**Q.** How did the outcome turn out when `C=C(C)CN(CC)c1c([N+](=O)[O-])cc(C(F)(F)F)cc1[N+](=O)[O-]` was run?
**A.** Its outcome is “inactive”.

**Q.** For `CCN(CC)C(=O)C(C)Oc1cccc2ccccc12` (stereo not given), which outcome is on record?
**A.** Its outcome is “inactive”.

**Q.** `CC1(C)CON(Cc2ccccc2Cl)C1=O` was tested. Which outcome did it give?
**A.** Its outcome is “inactive”.

**Q.** With `CCCCOCN(C(=O)CCl)c1c(CC)cccc1CC` as the molecule, how does the outcome read?
**A.** The outcome was “inactive”.

**Q.** Which outcome does the source give for `Cc1ccc(N=CN(C)C=Nc2ccc(C)cc2C)c(C)c1` here?
**A.** Its outcome is “inactive”.

**Q.** With `CCOC(=O)C(C)OC(=O)c1cc(Oc2ccc(C(F)(F)F)cc2Cl)ccc1[N+](=O)[O-]` (stereo not given) as the molecule, how does the AC50 read?
**A.** The AC50 was 9.92 µM (active).

**Q.** For `CC(C)=CC1C(C(=O)OCc2coc(Cc3ccccc3)c2)C1(C)C` (stereo not given), which outcome is on record?
**A.** The outcome was “inactive”.

**Q.** How did the outcome turn out when `C=CCOC(=O)C(C)(C)OC(=O)c1cc(-n2c(=O)cc(C(F)(F)F)n(C)c2=O)ccc1Cl` was run?
**A.** The outcome was “inactive”.

**Q.** How did the outcome turn out when `O=C(O)c1c(Cl)ccc2cc(Cl)cnc12` was run?
**A.** The outcome was “inactive”.

**Q.** With `CC(C)C1(C)N=C(c2ncccc2C(=O)O)NC1=O` (stereo not given) as the molecule, how does the outcome read?
**A.** Its outcome is “inactive”.

**Q.** `COCC(=O)N(c1c(C)cccc1C)C(C)C(=O)OC` (stereo not given) was tested. Which outcome did it give?
**A.** Its outcome is “inactive”.

**Q.** Which outcome does the source give for `COP(=S)(OC)SCn1nnc2ccccc2c1=O` here?
**A.** The outcome was “inactive”.

**Q.** How did the outcome turn out when `CC1(C)C(C=C(Cl)Cl)C1C(=O)OC(C#N)c1cccc(Oc2ccccc2)c1` (stereo not given) was run?
**A.** Its outcome is “inactive”.

**Q.** How did the outcome turn out when `Cc1nc(N(C)C)nc(OC(=O)N(C)C)c1C` was run?
**A.** The outcome was “inactive”.

**Q.** For `CO/N=C(/C1=NOCCO1)c1ccccc1Oc1ncnc(Oc2ccccc2Cl)c1F`, which AC50 is on record?
**A.** Its AC50 is 28.4 µM (active).

**Q.** For `N#CN=C1SCCN1Cc1ccc(Cl)nc1`, which outcome is on record?
**A.** The outcome was “inactive”.

**Q.** For `CC(C)NC(=O)N1CC(=O)N(c2cc(Cl)cc(Cl)c2)C1=O`, which outcome is on record?
**A.** Its outcome is “inactive”.

**Q.** `CCCCC(C#N)(Cn1cncn1)c1ccc(Cl)cc1` (stereo not given) was tested. Which outcome did it give?
**A.** Its outcome is “inactive”.

**Q.** For `Cc1c(COC(=O)[C@@H]2[C@H](/C=C(\Cl)C(F)(F)F)C2(C)C)cccc1-c1ccccc1`, which outcome is on record?
**A.** Its outcome is “inactive”.

**Q.** With `O=c1n(Cl)c(=O)n(Cl)c(=O)n1Cl` as the molecule, how does the outcome read?
**A.** The outcome was “inactive”.

**Q.** `CC(C)Nc1nc(Cl)nc(NC(C)C)n1` was tested. Which outcome did it give?
**A.** Its outcome is “inactive”.

**Q.** `CS(=O)(=O)c1ccc(C(=O)C2C(=O)CCCC2=O)c([N+](=O)[O-])c1` was tested. Which outcome did it give?
**A.** Its outcome is “inactive”.

**Q.** `OC(c1ccc(Cl)cc1)(c1ccc(Cl)cc1)C(Cl)(Cl)Cl` was tested. Which AC50 did it give?
**A.** Its AC50 is 76.6 µM (active).

**Q.** With `CCN(CC)c1nc(C)cc(OP(=S)(OC)OC)n1` as the molecule, how does the outcome read?
**A.** The outcome was “inactive”.

**Q.** With `CCOc1nc(F)cc2nc(S(=O)(=O)Nc3c(Cl)cccc3Cl)nn12` as the molecule, how does the AC50 read?
**A.** The AC50 was 29.8 µM (active).

**Q.** `CC(C)Oc1cccc(NC(=O)c2ccccc2C(F)(F)F)c1` was tested. Which outcome did it give?
**A.** Its outcome is “inactive”.

**Q.** With `Clc1cccc(C(Cl)(Cl)Cl)n1` as the molecule, how does the outcome read?
**A.** Its outcome is “inactive”.

**Q.** Which outcome does the source give for `CC(C)N1C(=O)c2ccccc2NS1(=O)=O` here?
**A.** The outcome was “inactive”.

**Q.** Which outcome does the source give for `CCSC(=O)N1CCCCCC1` here?
**A.** The outcome was “inactive”.

**Q.** Which AC50 does the source give for `COCC(C)N(C(=O)CCl)c1c(C)csc1C` (stereo not given) here?
**A.** Its AC50 is 22.7 µM (active).

**Q.** How did the outcome turn out when `CCNC(=O)NC(=O)C(C#N)=NOC` was run?
**A.** Its outcome is “inactive”.

**Q.** Which AC50 does the source give for `CC(C)N1C(=O)N(c2ccccc2)CSC1=NC(C)(C)C` here?
**A.** Its AC50 is 77.1 µM (active).

**Q.** How did the outcome turn out when `COc1ccc(-c2ccccc2)cc1NNC(=O)OC(C)C` was run?
**A.** Its outcome is “inactive”.

**Q.** Which outcome does the source give for `COC(=O)c1c(C(F)F)nc(C(F)(F)F)c(C2=NCCS2)c1CC(C)C` here?
**A.** Its outcome is “inactive”.

**Q.** For `CCCC(=NOCC)C1=C(O)CC(CC(C)SCC)CC1=O` (stereo not given), which outcome is on record?
**A.** The outcome was “inactive”.

**Q.** `CS(=O)(=O)c1cc(C(F)(F)F)ccc1C(=O)c1cnoc1C1CC1` was tested. Which outcome did it give?
**A.** The outcome was “inactive”.

**Q.** With `CC(C)(C)C(=O)C(Oc1ccc(Cl)cc1)n1cncn1` (stereo not given) as the molecule, how does the outcome read?
**A.** The outcome was “inactive”.

**Q.** For `CN=C=S`, which outcome is on record?
**A.** Its outcome is “inactive”.

**Q.** `N#Cc1c[nH]cc1-c1cccc2c1OC(F)(F)O2` was tested. Which outcome did it give?
**A.** The outcome was “inactive”.
